# Laboratory results as given in PubChem BioAssay (Tox21).
# Records with an inconclusive call do not appear. Where a call stands in place of a potency, no number is given. Activity calls are given as the source filed them. Unless noted, calls follow the shape of the dose curve; as a rule, active = well fitted curve in the direction sought with a large enough effect in the repeat runs; inconclusive = weak or mixed curves; inactive = no such curve, though single readings can be large; an effect the other way counts as inactive or inconclusive.
# Tests used:
# Aromatase (Homo sapiens) = Aromatase (Homo sapiens) (UniProt P11511); assay: qHTS assay to identify aromatase inhibitors (AID 743083); details: MCF-7 aro ERE, testosterone-driven ERE luciferase, 24 h; series mostly up to 70.3 µM; also: nearly all actives have a fitted effect of over 55% in size; also: potency is read from the fitted curve at half-maximal effect
# Sequence of Aromatase (Homo sapiens) (P11511 whole entry, looked up): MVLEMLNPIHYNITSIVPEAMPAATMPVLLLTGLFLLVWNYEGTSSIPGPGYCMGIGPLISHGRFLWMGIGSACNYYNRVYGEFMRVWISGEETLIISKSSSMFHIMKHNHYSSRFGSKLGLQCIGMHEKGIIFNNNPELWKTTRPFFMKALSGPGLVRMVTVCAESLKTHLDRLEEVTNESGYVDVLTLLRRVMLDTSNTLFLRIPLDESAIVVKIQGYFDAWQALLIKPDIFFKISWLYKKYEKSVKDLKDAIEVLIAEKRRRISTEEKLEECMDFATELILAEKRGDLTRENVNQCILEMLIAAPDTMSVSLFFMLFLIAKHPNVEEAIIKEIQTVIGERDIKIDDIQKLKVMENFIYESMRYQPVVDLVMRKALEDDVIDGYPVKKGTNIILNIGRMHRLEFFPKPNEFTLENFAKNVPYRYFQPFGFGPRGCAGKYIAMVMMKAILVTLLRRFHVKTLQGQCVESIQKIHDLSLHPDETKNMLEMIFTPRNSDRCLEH
# [1] = qHTS assay to identify aromatase inhibitors - cell viability counter screen (AID 743084); details: MCF-7 aro ERE viability, CellTiter-Fluor, 24 h; series mostly up to 70.3 µM;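 also: cells stimulated with testosterone during compound exposure; nearly all actives have a fitted effect of over 55% in size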; also: potency is read from the fitted curve at half-maximal effect
# [2] = qHTS assay to identify small molecule that activate the aryl hydrocarbon receptor (AhR) signaling pathway - cell viability counter screen (AID 743086); details: HepG2-AhR-luc viability, CellTiter-Fluor, 24 h; series mostly up to 70.3 µM; also: nearly all actives have a fitted effect of over 45% in size; also: potency is read from the fitted curve at half-maximal effect
# Summary of the method: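 HepG2-AhR-luc (HG2L7.5c1) cells, 4000/well, were preincubated 5 h at 37C, exposed to compound in qHTS format for 24 hr at 37C, then given CellTiter-Fluor for 30 min; viability was read as fluorescence in the reporter wells.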
# [3] = tested on: thyroid hormone receptor (rat, GH3 cells); assay: qHTS assay to identify small molecule agonists of the thyroid receptor (TR) signaling pathway (AID 743066; calls by dose curve); details: GH3.TRE-Luc cells, TR agonist luciferase, 24 h; series mostly up to 83.9 µM
# [4] = qHTS assay to identify small molecule antagonists of the estrogen receptor alpha (ER-alpha) signaling pathway - cell viability counter screen (AID 743074; calls by dose curve;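 also: HEK293 cells carrying ER-alpha-UAS-bla reporter stimulated with 17beta-estradiol; nearly all actives have a fitted effect of over 45% in size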); details: ERalpha-bla HEK293 viability, CellTiter-Glo luminescence, 18 h; series mostly up to 69.4 µM
# [5] = target: Estrogen receptor (Homo sapiens) (UniProt P03372); assay: qHTS assay to identify small molecule agonists of the estrogen receptor alpha (ER-alpha) signaling pathway (AID 743075; calls by dose curve;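 also: HEK293 GripTite cells with ER-alpha and UAS-driven beta-lactamase reporter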); details: HEK293 ER-alpha-UAS-bla, beta-lactamase FRET ratio, 18 h; series mostly up to 70.1 µM
# Sequence of Estrogen receptor (Homo sapiens) (P03372 whole entry, looked up): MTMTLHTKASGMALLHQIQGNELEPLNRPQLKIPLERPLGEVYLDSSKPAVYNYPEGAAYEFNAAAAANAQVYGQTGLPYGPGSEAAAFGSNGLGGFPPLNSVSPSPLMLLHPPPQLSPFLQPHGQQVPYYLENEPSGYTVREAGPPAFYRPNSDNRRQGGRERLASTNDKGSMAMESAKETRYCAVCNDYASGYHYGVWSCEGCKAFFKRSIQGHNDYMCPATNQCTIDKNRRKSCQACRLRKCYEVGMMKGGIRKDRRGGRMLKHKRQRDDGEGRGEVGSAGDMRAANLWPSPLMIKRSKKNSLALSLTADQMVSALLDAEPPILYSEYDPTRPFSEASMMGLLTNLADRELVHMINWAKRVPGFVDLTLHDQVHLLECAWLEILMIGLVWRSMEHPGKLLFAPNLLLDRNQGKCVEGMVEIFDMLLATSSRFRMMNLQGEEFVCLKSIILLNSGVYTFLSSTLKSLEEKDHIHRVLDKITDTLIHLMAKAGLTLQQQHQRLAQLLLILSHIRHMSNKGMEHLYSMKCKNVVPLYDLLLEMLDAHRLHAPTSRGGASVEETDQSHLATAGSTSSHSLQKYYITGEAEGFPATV
# [6] = target: Estrogen receptor (Homo sapiens) (UniProt P03372); assay: qHTS assay to identify small molecule agonists of the estrogen receptor alpha (ER-alpha) signaling pathway using the BG1 cell line (AID 743079); details: BG1Luc4E2 cells, ERE-luciferase agonist, 22 h; series mostly up to 70.3 µM; also: nearly all actives have a fitted effect of over 20% in size; also: potency is read from the fitted curve at half-maximal effect
# [7] = qHTS assay to identify small molecule antagonists of the estrogen receptor alpha (ER-alpha) signaling pathway using the BG1 cell line (AID 743080; calls by dose curve;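 also: BG1 cells stimulated with 17beta-estradiol alongside compound; nearly all actives have a fitted effect of over 25% in size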); details: BG1Luc4E2 ERE-luciferase antagonist mode, luminescence; series mostly up to 70.3 µM
# Summary of the method: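 Luminescence from a 4×ERE-luciferase reporter in BG1-Luc-4E2 cells served as read-out. Cells, pre-cultured 5 days in stripped-serum phenol-red-free medium, were exposed to compound with 17beta-estradiol co-stimulation for 21.5 h at 37 C.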
# [8] = target: Aryl hydrocarbon receptor (Homo sapiens) (UniProt P35869); assay: qHTS assay to identify small molecule that activate the aryl hydrocarbon receptor (AhR) signaling pathway (AID 743085); details: HepG2 AhR-luc (HG2L7.5c1), luciferase, 24 h; series mostly up to 70.3 µM; also: nearly all actives have a fitted effect of over 15% in size; also: potency is read from the fitted curve at half-maximal effect;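 as to activation: HG2L7.5c1 human HepG2 liver cells with stably integrated DRE-driven firefly reporter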
# Sequence of Aryl hydrocarbon receptor (Homo sapiens) (P35869 whole entry, looked up): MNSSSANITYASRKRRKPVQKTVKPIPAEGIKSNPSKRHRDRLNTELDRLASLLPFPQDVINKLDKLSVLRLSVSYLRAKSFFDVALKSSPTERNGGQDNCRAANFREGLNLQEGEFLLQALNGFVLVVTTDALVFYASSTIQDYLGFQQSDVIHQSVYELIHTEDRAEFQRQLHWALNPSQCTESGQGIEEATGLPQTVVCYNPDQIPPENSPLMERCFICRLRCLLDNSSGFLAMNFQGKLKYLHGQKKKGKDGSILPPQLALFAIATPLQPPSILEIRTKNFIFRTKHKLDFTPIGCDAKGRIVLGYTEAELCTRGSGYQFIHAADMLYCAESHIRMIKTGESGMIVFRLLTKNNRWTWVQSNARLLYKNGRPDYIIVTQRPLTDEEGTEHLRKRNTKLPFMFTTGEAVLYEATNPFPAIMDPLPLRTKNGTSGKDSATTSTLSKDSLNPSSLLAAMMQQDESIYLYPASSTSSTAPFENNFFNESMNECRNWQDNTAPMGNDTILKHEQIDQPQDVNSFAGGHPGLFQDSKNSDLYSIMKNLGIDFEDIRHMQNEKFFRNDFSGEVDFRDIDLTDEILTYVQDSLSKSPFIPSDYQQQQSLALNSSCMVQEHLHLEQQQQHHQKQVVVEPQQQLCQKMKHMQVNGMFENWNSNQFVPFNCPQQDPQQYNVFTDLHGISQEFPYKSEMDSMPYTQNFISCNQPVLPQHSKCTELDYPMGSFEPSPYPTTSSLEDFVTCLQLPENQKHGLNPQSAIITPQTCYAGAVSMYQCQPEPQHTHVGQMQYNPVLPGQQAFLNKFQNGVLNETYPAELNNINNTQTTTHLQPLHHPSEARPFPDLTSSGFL
# Summary of the method: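 Measured in HG2L7.5c1 cells: CellTiter-Fluor signal (30 min incubation, 37C) for viability, then luciferase luminescence (30 min, room temperature). Compound contact time was 24 h at 37C, following a 5 h pre-incubation.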
# [9] = target: Peroxisome proliferator-activated receptor gamma (Homo sapiens) (UniProt P37231); assay: qHTS assay to identify small molecule agonists of the peroxisome proliferator-activated receptor gamma (PPARg) signaling pathway (AID 743094; active = well fitted activation curve with a large enough effect in the signal ratio in the repeat runs, not every such curve was filed as active; the % refers to the signal ratio); details: HEK293H PPARg-UAS-bla, beta-lactamase FRET ratio, 17 h; series mostly up to 57 µM
# Sequence of Peroxisome proliferator-activated receptor gamma (Homo sapiens) (P37231 whole entry, looked up): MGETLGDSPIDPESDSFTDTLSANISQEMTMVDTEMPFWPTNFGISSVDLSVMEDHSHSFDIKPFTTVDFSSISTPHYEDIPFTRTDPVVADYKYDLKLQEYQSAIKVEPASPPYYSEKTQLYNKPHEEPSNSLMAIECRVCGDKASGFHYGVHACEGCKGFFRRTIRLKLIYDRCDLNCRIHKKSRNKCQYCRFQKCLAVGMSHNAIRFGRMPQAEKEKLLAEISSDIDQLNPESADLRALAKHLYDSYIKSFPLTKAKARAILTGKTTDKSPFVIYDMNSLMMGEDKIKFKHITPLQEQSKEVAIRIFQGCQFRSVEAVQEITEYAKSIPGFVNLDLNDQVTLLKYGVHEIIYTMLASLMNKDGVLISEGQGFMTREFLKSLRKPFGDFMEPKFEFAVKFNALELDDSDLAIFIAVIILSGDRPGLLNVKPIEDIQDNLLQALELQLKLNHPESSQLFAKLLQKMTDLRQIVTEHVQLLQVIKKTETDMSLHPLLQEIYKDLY
# Summary of the method: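 Reporter activation was scored by fluorescence of cleaved LiveBLAzer B/G substrate (1 h, room temperature) in PPARg-bla HEK293H cells previously treated 17 h at 37C with DMSO-dissolved compounds.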
# [10] = target: Estrogen receptor (Homo sapiens) (UniProt P03372); assay: qHTS assay to identify small molecule antagonists of the estrogen receptor alpha (ER-alpha) signaling pathway (AID 743069; active = well fitted curve in the direction sought with a large enough effect in the signal ratio in the repeat runs, not every such curve was filed as active; the % refers to the signal ratio); details: HEK293 ER-alpha-UAS-bla, beta-lactamase ratio, antagonist mode; series mostly up to 69.4 µM
# Summary of the method: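 A 17beta-estradiol challenge was applied right after compound transfer to ER-alpha-UAS-bla HEK293 cells previously kept in charcoal-stripped serum. Plates stood 18 hr at 37C and 5% CO2; fluorescence was read following 2 hr FRET substrate loading at room temperature.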
# [11] = qHTS assay to identify small molecule antagonists of the estrogen receptor alpha (ER-alpha) signaling pathway using the BG1 cell line - cell viability counter screen (AID 743081); details: BG1Luc4E2 viability, CellTiter-Fluor, 22 h; series mostly up to 70.3 µM;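 also: compound given together with 17beta-estradiol as the ER stimulus; nearly all actives have a fitted effect of over 45% in size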
# [12] = qHTS assay to identify small molecule antagonists of the peroxisome proliferator-activated receptor gamma (PPARg) signaling pathway - cell viability counter screen (AID 743194); details: PPARg-bla HEK293H viability, CellTiter-Glo luminescence, 17 h, co-treated with 50 nM rosiglitazone; series mostly up to 62.6 µM; also: nearly all actives have a fitted effect of over 55% in size; also: potency is read from the fitted curve at half-maximal effect
# Summary of the method: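 PPARg-UAS-bla HEK293H cells were plated, rested 5 h at 37 C, then treated with compounds plus rosiglitazone (50 nM final) for 17 h at 37 C; viability was then read by CellTiter-Glo luminescence after 30 min at room temperature.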
# [13] = qHTS assay for small molecule agonists of the antioxidant response element (ARE) signaling pathway - cell viability counter screen (AID 743203; calls by dose curve; also: nearly all actives have a fitted effect of over 55% in size; also: potency is read from the fitted curve at half-maximal effect); details: ARE-bla HepG2 viability, CellTiter-Glo luminescence, 16 h; series mostly up to 73.3 µM
# Summary of the method: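 Viability counter screen: stably transfected ARE-bla HepG2 line, 16 hrs compound exposure at 37C/5% CO2, ATP-based CellTiter-Glo luminescence measured in the reporter wells.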
# [14] = qHTS assay to identify small molecule agonists of the peroxisome proliferator-activated receptor delta (PPARd) signaling pathway - cell viability counter screen (AID 743211); details: PPARd-bla HEK293H viability, CellTiter-Glo luminescence, 17 h; series mostly up to 62.6 µM; also: nearly all actives have a fitted effect of over 55% in size; also: potency is read from the fitted curve at half-maximal effect
# Summary of the method: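 Following 5 h plating at 37 C and 5% CO2, PPARd UAS-bla HEK293H cells took up test compounds for 17 h. Viability was quantified by luminescence 30 min after CellTiter-Glo addition at room temperature.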
# [15] = target: Peroxisome proliferator-activated receptor delta (Homo sapiens) (UniProt Q03181); assay: qHTS assay to identify small molecule agonists of the peroxisome proliferator-activated receptor delta (PPARd) signaling pathway (AID 743212; calls by dose curve;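 also: HEK293H cells with PPARd UAS beta-lactamase reporter GeneBLAzer system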); details: HEK293H PPARd-UAS-bla, beta-lactamase FRET ratio, 17 h; series mostly up to 62.6 µM
# Sequence of Peroxisome proliferator-activated receptor delta (Homo sapiens) (Q03181 whole entry, looked up): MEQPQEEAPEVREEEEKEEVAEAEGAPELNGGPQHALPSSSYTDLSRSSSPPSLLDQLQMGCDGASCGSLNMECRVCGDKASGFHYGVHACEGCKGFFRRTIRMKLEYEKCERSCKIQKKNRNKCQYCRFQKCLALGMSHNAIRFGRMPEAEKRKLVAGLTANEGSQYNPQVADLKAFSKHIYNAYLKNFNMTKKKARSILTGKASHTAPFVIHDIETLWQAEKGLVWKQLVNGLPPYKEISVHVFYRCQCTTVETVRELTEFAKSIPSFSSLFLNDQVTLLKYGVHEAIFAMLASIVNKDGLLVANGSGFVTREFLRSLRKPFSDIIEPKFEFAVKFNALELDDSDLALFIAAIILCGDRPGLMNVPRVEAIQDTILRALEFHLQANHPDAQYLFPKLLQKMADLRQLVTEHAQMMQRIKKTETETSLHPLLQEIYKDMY
# Summary of the method: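 Beta-lactamase reporter read by fluorescence (LiveBLAzer B/G FRET, 2 h, room temperature). Test agents, in DMSO, incubated at 37 C with PPARd-bla HEK293H cells.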
# [16] = qHTS assay for small molecule agonists of the antioxidant response element (ARE) signaling pathway (AID 743202; active = well fitted activation curve with a large enough effect in the signal ratio in the repeat runs, not every such curve was filed as active; the % refers to the signal ratio); details: HepG2 ARE-bla reporter, beta-lactamase FRET, 16 h; series mostly up to 73.3 µM
# Summary of the method: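 Following a 16 h, 37 C exposure of reporter HepG2 cells (ARE-driven beta-lactamase, 2,000 cells/well) to compounds, FRET substrate was applied for 2 h at room temperature and fluorescence intensity recorded.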
SMILES,Potency (Aromatase (Homo sapiens)),Potency [1],Potency [2],Potency [3],Potency [4],Potency [5],Potency [6],Potency [7],Potency [8],Potency [9],Potency [10],Potency [11],Potency [12],Potency [13],Potency [14],outcome [15],Potency [16]
C=C1C(=C/C=C2\CCC[C@]3(C)[C@@H]([C@H](C)CCCC(C)C)CC[C@@H]23)C[C@@H](O)C[C@@H]1O,inactive,inactive,inactive,–,–,–,–,–,–,–,–,–,–,–,–,–,–
CN1C(C(=O)Nc2ccccn2)C(=O)c2sc(Cl)cc2S1(=O)=O (centres undefined),inactive,inactive,inactive,inactive,inactive,inactive,inactive,inactive,inactive,inactive,–,–,–,–,–,–,–
O=C(CCN1CCC(c2ccccc2)C1)c1ccc2c(c1)OCCO2 (centres undefined),–,–,inactive,–,inactive,inactive,inactive,inactive,inactive,inactive,inactive,inactive,inactive,inactive,inactive,–,–
C=C1[C@H](CO)[C@@H](O)C[C@@H]1n1cnc2c(=O)[nH]c(N)nc21,inactive,inactive,inactive,–,inactive,–,–,–,inactive,inactive,–,inactive,–,–,–,–,–
CO/N=C(\C(=O)N[C@@H]1C(=O)N2C(C(=O)O)=C(CSc3cnns3)CS[C@H]12)c1csc(N)n1,inactive,inactive,inactive,–,inactive,inactive,inactive,inactive,inactive,inactive,inactive,inactive,–,–,–,–,–
CC[C@H](C)C(=O)O[C@H]1CCC=C2C=C[C@H](C)[C@H](CC[C@@H]3C[C@@H](O)CC(=O)O3)[C@H]21,–,inactive,–,inactive,inactive,inactive,inactive,–,inactive,inactive,–,inactive,–,–,–,–,–
O=C(O)C[C@H](O)C[C@H](O)/C=C/c1c(C2CC2)nc2ccccc2c1-c1ccc(F)cc1,–,inactive,inactive,inactive,inactive,–,inactive,–,inactive,inactive,–,inactive,–,–,–,–,–
CCCCCCCCCCCCCCCCCCOCC(COP(=O)([O-])OCC[N+](C)(C)C)OC (centres undefined),inactive,inactive,inactive,inactive,inactive,inactive,inactive,inactive,inactive,inactive,inactive,inactive,–,–,–,–,–
CCC1OC(=O)C[C@@H](O)[C@H](C)[C@@H](O[C@@H]2O[C@H](C)C[C@H](N(C)C)[C@H]2O)[C@@H](CC=O)C[C@@H](C)C(=O)/C=C/[C@]2(C)OC2C1C (some centres undefined),26.6 µM (active),21.1 µM (active),21.1 µM (active),–,inactive,inactive,–,–,inactive,–,–,–,–,–,–,–,–
CCN(CC)CCn1c(=O)c(Cc2ccc(OC)cc2)nc2ccccc21,inactive,inactive,inactive,inactive,inactive,inactive,inactive,inactive,inactive,inactive,inactive,inactive,–,–,–,–,–
O=C1OC(O)C(C(Cl)Cl)=C1Cl (centres undefined),–,–,–,inactive,inactive,–,inactive,inactive,inactive,–,–,inactive,–,inactive,–,inactive,–
CC(=O)Oc1cc(C(F)(F)F)ccc1C(=O)O,inactive,inactive,inactive,inactive,inactive,–,–,–,inactive,inactive,–,inactive,–,–,–,–,–
CN(C/C=C/c1ccccc1)Cc1cccc2ccccc12,inactive,inactive,inactive,inactive,inactive,inactive,inactive,inactive,inactive,inactive,inactive,inactive,inactive,inactive,–,inactive,inactive
O=C(O)[C@@H]1C[C@H](CP(=O)(O)O)CCN1,inactive,inactive,inactive,–,inactive,inactive,inactive,inactive,inactive,inactive,inactive,inactive,–,–,–,–,–
CN=C(N)NCCC[C@H](N)C(=O)O,inactive,inactive,inactive,–,inactive,–,–,–,inactive,–,–,inactive,–,–,–,–,–
Cc1ccc2nc(-c3ccc(N)cc3)sc2c1S(=O)(=O)O,inactive,–,inactive,inactive,–,inactive,7.58 µM (active),–,4.26 µM (active),–,inactive,inactive,inactive,inactive,–,–,–
CCN(CC)CCNC(=O)c1ccc(NS(C)(=O)=O)cc1,inactive,inactive,inactive,–,–,–,–,–,inactive,inactive,–,–,–,–,–,–,–
CCCCCCCCCCCCN1CCCC1=O,inactive,inactive,inactive,inactive,–,–,–,–,–,inactive,–,inactive,54.9 µM (active),61.1 µM (active),54.9 µM (active),inactive,–
O=C1CCCCCCCCCCCCCC1,–,–,–,inactive,inactive,inactive,inactive,inactive,–,–,–,inactive,inactive,inactive,inactive,inactive,inactive
